A selection follows.
aSyn UTR act: Activators working through SNCA 5'UTR binding (MLPCN). activity score, % (tested at 7.5 µM), hits read low. hit rate 7.1% among 300,000. AID 1814. alpha-synuclein 5'UTR reporter, activators screen; in the data active = activity score below about -60%
* = called active by the depositor.

SMILES | aSyn UTR act
O=C(CSCc1ccccn1)Nc1ccccc1 | -69.8*
CC1SCC(NC(=O)c2ccc(Cl)cc2)CS1 (stereo not given) | -110.9*
Cn1c(-c2ccc3ccccc3n2)[n+](C)c2ccccc21 | -64.9*
Oc1ccc(N=Nc2ccc3ccccc3c2)cc1 | -73.2*
CN(C)CCCN(C(=O)C1=COCCO1)c1nc2ccc(Br)cc2s1 | -63.4*
O=C(Nc1ccc2c(c1)OCO2)NC1(C(F)(F)F)Oc2ccccc2O1 | -96.2*
CCCc1cc(-c2nc(N)ncc2-c2ccc3c(c2)OCCCO3)c(O)cc1OC | 61.7
CN(C)/C=C(\C#N)C(=O)Nc1ccc(F)c(Cl)c1 | -142.8*
O=C1c2ccccc2C(=O)C1c1ccc(O)cc1 | -87.5*
COc1ccc(/C(N)=C/C(=O)C(C)(C)C)cc1 | -97.8*
Cc1ccc(NC(=O)NCCCc2ccccc2)cc1 | -90.0*
CC(C)/C(=N/Nc1ccccc1[N+](=O)[O-])c1ccccc1 | -85.6*
Cc1ccc2nc(SCC(=O)Nc3ccc4sc(C)nc4c3)c(C#N)cc2c1 | -128.6*
Clc1cccc(Cl)c1Cn1nnc(N2CCCC2)n1 | -64.5*
CCCn1nnc(NC(=O)c2ccc(-c3ccccc3)cc2)n1 | -217.6*
CC(=O)Nc1cccc(-c2csc(Nc3ccc(Cl)cn3)n2)c1 | -174.5*
O=C(CCC(=O)Nc1ccccc1)N/N=C/c1ccc2c(c1)OCO2 | -62.9*
COC(=O)c1sc(NC(=O)COc2ccccc2)nc1C | -142.2*
CN(C)CCN(C(=O)c1cc(Cl)sc1Cl)c1nc2ccc(F)cc2s1 | -93.8*
O=C(Nc1nc(-c2cccs2)cs1)C1=COCCO1 | -173.3*
NNC(=O)c1ccc(COc2ccc3c(c2)CCC3)o1 | -73.7*
CCC(=O)Nc1ccccc1C(=O)C(=O)Nc1ccccc1 | -69.5*
CCCCC(=O)Nc1ccc2c(c1)nc1n2CCSC1 | -84.1*
O=[N+]([O-])c1cccc(-c2noc(-c3ccco3)n2)c1 | -95.8*
C/C(=N/OCC(=O)Nc1ccccc1)c1cccs1 | -131.4*
SMILES | aSyn UTR act
Oc1nc(Nc2ccccc2)sc1/C=C1\C=Nc2ccccc21 | -111.9*
COc1ccc(CCCC(=O)Nc2ccccc2F)cc1 | -118.1*
Cc1cc2oc3cc(NCCC4CCCN4C)ccc3c(=O)c2cc1C (stereo not given) | -184.2*
COc1cccc(/C=C2\SC(N3CCCC(C)C3)=NC2=O)c1OC (stereo not given) | -99.9*
Cc1cccnc1NC(=O)Nc1ccc(F)cc1 | -144.1*
O=c1c2[nH]c3ccc(F)cc3c2ncn1C1CCCCC1 | -82.2*
O=S(=O)(c1ccccc1)n1nc(-c2ccccc2)nc1NCc1ccco1 | -64.7*
CC(C)(C)c1ccc(C(=O)Nc2ccc(CN3CCS(=O)(=O)CC3)cc2)cc1 | -68.2*
NC(=O)C1CCN(c2ccc3c(c2)S(=O)(=O)c2ccccc2C3=O)CC1 | -63.5*
COc1ccc(-c2cnc3c(-c4ccc(F)cc4)cnn3c2N)cc1 | -241.4*
O=C(Nc1cccc([N+](=O)[O-])c1)C(=O)N1CCCCC1 | -150.9*
Cc1cc2nc(/C(C#N)=C/c3ccncc3)[nH]c2cc1C | -61.7*
CCCCC(=O)N/N=C(C)/C=C/c1ccccc1F | -75.6*
CCSc1nsc(NC(=O)Nc2ccccc2F)n1 | -183.3*
Cc1cc(-c2nnc(CSc3nnc(NC(=O)c4ccc(C(C)(C)C)cc4)s3)o2)ccc1[N+](=O)[O-] | -110.3*
FC(F)(F)c1cc(-c2ccccn2)nc2cc(-c3ccccc3)nn12 | -77.6*
O=C(NC(=S)Nc1ccccc1[N+](=O)[O-])c1ccccc1Cl | -94.2*
Cc1csc(SCc2nnc(-c3ccc(Cl)cc3)o2)n1 | -172.8*
Cc1ccc(/C(N)=N/OC(=O)/C=C/c2ccccc2)cc1 | -63.1*
S=C(NCCc1ccccc1)NCCc1ccccc1 | -214.8*
Cc1ccc(NC(=O)c2cc3ccccc3oc2=O)cc1S(=O)(=O)N(C)C | 72.9
C=CCNc1ncnc2c1[nH]c1ccc(C)cc12 | -183.9*
CCCC(=O)n1nc(-c2ccc(C)cc2)nc1NCc1ccco1 | -88.1*
CN(CC(=O)Nc1ccccc1Cl)C(=O)COC(=O)c1nc(Cl)c(Cl)c(Cl)c1Cl | -128.5*
CCN(CC)c1ccc(NC(=O)Nc2ccccc2)cc1 | -137.3*
SMILES | aSyn UTR act
N#C/C(C(=O)c1ccccc1)=C1/CCCCCN1 | -112.9*
Oc1cccc2c3c(oc12)CCCC3 | 51.6
C(=N\Nc1ccccc1)/c1ccc(N2CCOCC2)cc1 | -153.7*
COC(=O)c1c(NC(=O)c2ccc(Br)s2)sc2c1CCC2 | -91.5*
CC(=O)NC(=S)Nc1sc2c(c1C(N)=O)CCC(C)C2 (stereo not given) | -83.3*
CCCN1C=CC(=C2C(=O)c3ccccc3C2=O)C=C1 | 131.6
COc1ncnc2c1oc1ccccc12 | -71.0*
CCOC(=O)c1sc(NC(=O)Nc2ccccc2Cl)cc1C | -94.9*
CC(=O)c1ccc(N2CCc3ccccc3C2)c([N+](=O)[O-])c1 | -68.0*
Cc1cc(C(=O)NCc2csc(-c3ccccc3)n2)no1 | -82.5*
COc1ccc(OC)c2c1C(=O)C(Cl)=C(Cl)C2=O | -88.8*
CC(=O)c1ccc(NC(=S)NCCc2ccc(S(N)(=O)=O)cc2)cc1 | -79.6*
CCCN1CCC(=O)N([C@H](CSc2ccccc2)c2ccccc2)CC1 | -72.1*
O=C(Nc1ccccc1Cl)c1cc2ccccc2o/c1=N\O | -121.3*
Cc1cc(Nc2ccccc2)n2nc(C)c(-c3ccccc3)c2n1 | -64.0*
O=C(Nc1ccc(N2CCN(Cc3ccccc3F)CC2)cc1)c1ccc([N+](=O)[O-])o1 | 104.7
O=C1NC(=Nc2ccccc2)S/C1=C\c1cccn1-c1ccccc1 | -388.2*
O=[N+]([O-])c1ccc(-c2nc(=S)c3c(o2)CCCC3)cc1 | -106.0*
O=C(OCc1nc2ccccc2s1)C1CCN(C2=NS(=O)(=O)c3ccccc32)CC1 | -97.6*
O=C1NCCc2c1[nH]c1ccc([N+](=O)[O-])cc21 | 70.1
N#C/C(=C(/O)c1ccc(-c2cccc([N+](=O)[O-])c2)o1)c1nc2ccccc2s1 | -105.4*
Cc1cccc(Cn2c(O)c(N=NC(=S)Nc3ccccc3F)c3ccccc32)c1 | 61.0
c1ccc(CSc2nccc(-c3ccco3)n2)cc1 | -81.5*
COc1ccc(-c2nnc3sc(C4CCCCC4)nn23)cc1OC | 65.3
COc1cc(NC(=O)c2cc3nc(C4CC4)cc(C(F)(F)F)n3n2)c(OC)cc1Cl | -69.9*
SMILES | aSyn UTR act
COc1cccc(CNC(=O)CCS(=O)(=O)c2ccc3c(c2)NC(=O)CO3)c1 | 98.7
CCC(C)c1ccc(NC(=O)c2[nH]c(C)c(C(C)=O)c2C)cc1 (stereo not given) | -148.8*
O=C(c1cnn(-c2ccccc2)c1)c1ccc2ccccc2c1O | -119.4*
CCN(CC)c1ccc(NC(=O)Nc2ccc(C(C)=O)cc2)cc1 | -68.4*
COc1cccc2sc(NC(=O)c3ccc(Br)s3)nc12 | -146.4*
CC1CCC(C(C)C)C(OC(=O)Cn2c(-c3ccccc3)[n+](C)c3ccccc32)C1 (stereo not given) | 76.9
CN1CCN(C(=S)c2ccc(-c3cccc(Cl)c3Cl)o2)CC1 | -113.3*
c1ccc(CCNc2nc(-c3cccnc3)cs2)cc1 | -129.3*
N#C/C(=C/c1ccncc1)c1nc2ccccc2s1 | -89.1*
O=C(Nc1nnc(-c2ccc(F)cc2)s1)c1ccco1 | -120.7*
Cc1ccnc(NC(=O)CSc2ccc3c(c2)OCCO3)c1 | -113.9*
CC(C)(C)n1cnc2cc(NCc3ccc(Br)cc3)ccc21 | -92.4*
CCN(CC)CCn1c2ccccc2c2cnc(N)c(C#N)c21 | -655.4*
CC(C)NC(=S)N/N=C/c1sc(N2CCCCC2)nc1-c1cccs1 | -68.5*
CCC1(c2ccc(F)cc2)NC(=O)N(CC(=O)Nc2ccc(-c3nc4ccc(C)cc4s3)cc2)C1=O (stereo not given) | -201.5*
CC1CN(C(=O)/C=C/c2ccc([N+](=O)[O-])s2)CC(C)O1 (stereo not given) | -82.2*

Compound activity deposited in PubChem BioAssay by Broad Institute.
